Fewer than 10 of roughly 2,400 compounds were called active. How the calls were made is not given here. Only a sample is shown.
target: Rac GTPase-activating protein 1 (Homo sapiens) (UniProt Q9H0H5); assay: MgcRacGAP inhibitors via phosphate release, confirmation, orthogonal assay, biochemical, inorganic phosphate detection, Rac1 (AID 652142); settings: MgcRacGAP/Rac1F28L GTP hydrolysis, Biomol green phosphate; active compounds read high; concentration not given here
Sequence (Q9H0H5 whole entry, looked up): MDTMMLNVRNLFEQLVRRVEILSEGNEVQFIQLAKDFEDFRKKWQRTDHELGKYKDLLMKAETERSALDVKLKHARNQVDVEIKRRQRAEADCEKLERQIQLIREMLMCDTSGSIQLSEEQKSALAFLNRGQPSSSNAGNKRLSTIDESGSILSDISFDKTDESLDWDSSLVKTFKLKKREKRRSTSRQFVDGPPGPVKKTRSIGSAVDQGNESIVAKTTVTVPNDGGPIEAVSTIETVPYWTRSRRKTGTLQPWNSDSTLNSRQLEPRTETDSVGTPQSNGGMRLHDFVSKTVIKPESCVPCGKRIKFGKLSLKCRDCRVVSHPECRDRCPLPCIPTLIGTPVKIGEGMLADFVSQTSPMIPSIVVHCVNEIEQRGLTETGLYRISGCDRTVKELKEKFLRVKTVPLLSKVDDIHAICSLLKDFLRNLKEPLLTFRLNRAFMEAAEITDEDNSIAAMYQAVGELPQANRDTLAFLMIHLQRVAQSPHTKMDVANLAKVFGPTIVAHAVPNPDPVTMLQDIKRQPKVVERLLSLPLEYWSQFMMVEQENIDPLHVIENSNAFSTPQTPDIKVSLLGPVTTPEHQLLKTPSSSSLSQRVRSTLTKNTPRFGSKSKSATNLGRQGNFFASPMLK

inhibition, inactive:
Cc1nn2cc(-c3ccc(N)cc3)nc2s1 22.3%
Oc1ccc(/C=N/Nc2ccnc3cc(Cl)ccc23)cc1O 4.55%
Oc1ccc(/C=N\Nc2cc(N3CCOCC3)nc(N3CCOCC3)n2)c(O)c1 21.8%
Nc1ccc(N2CCCC2)c(S(=O)(=O)Nc2cccc(C(F)(F)F)c2)c1 29.9%
Cc1ccc(-c2cc(C(=O)N3CCN(c4ccc(O)cc4)CC3)c3ccccc3n2)cc1 23.8%
O=C(/C=C/Nc1ccc(Nc2ccccc2)cc1)c1cccs1 19.5%
C/C(=N\NC(=O)c1cccc(N/N=C(\C)c2cc(O)ccc2O)c1)c1cc(O)ccc1O 28.1%
Cc1ccc(CN2CCN(Cc3ccccc3C(F)(F)F)CC2)cc1 17.2%
CCOC(=O)C1=C(COC(=O)/C=C/c2ccc(O)c(OC)c2)NC(=O)NC1C (configuration not stated) 11.2%
COc1cc(/C=C/C(=O)OCC(=O)N2CC3(C)CC2CC(C)(C)C3)ccc1O (configuration not stated) 33.5%
COc1ccc(S(=O)(=O)/N=C2\C=C(Nc3ccc(O)cc3)C(=O)c3ccccc32)cc1 13.5%
CCn1c(=S)[nH]c2sc3c(c2c1=O)CCCC3 10.8%
CCc1ccc(O)c(N=Cc2cccc(C)c2O)c1 23.4%
N=C(N)c1ccc(N=Nc2c(O)ccc3c2[nH]c2ccccc23)cc1 62.4%
CCc1ccc(O)c(N=Cc2ccccc2O)c1 33.5%
CN(C)c1ccc(C=c2c3cc(O)ccc3n3c2cc(-c2ccccc2)[n+]3C)cc1 83.7%
Oc1ccc(/C=N/Nc2cc(N3CCOCC3)nc(N3CCOCC3)n2)cc1 25.9%
Oc1ccc(/C=N/Nc2ccc(C(F)(F)F)cn2)c(O)c1 19.4%
O=S(=O)(O)c1cc(O)c(N=Nc2ccc(O)cc2O)c2ccccc12 24.4%
Oc1ccc(-c2[nH]ncc2-c2ccc(Cl)cc2)c(O)c1 26.7%
CN(C)c1ccc2c(c1)C(=NO)c1ccccc1-2 19.4%
O=C(NCc1ccco1)c1sc(=S)n2c1[nH]c(=O)c1ccccc12 31.8%
CCN(CC)c1ccc(Nc2nc(Cl)ncc2Br)cc1 33.2%
CCOc1cc(/C=N/NC(=O)CN2CCCCC2)ccc1O 30.3%
CN(c1ccc(O)cc1)c1nc(-c2ccccc2)cs1 23.3%
COc1cc(/C=N/Nc2nc3ccccc3[nH]2)ccc1O 12.2%
CCN(c1ccccc1)S(=O)(=O)c1ccc(N2CCN(c3ccc(O)cc3)CC2)nc1 27.7%
CCOc1cc(/C=N/NC(=O)CCCC(=O)NC2CCCCC2)ccc1O 20.5%
Cc1cc(-c2ccccc2)nc(N/N=C/c2ccc(O)cc2O)n1 20.5%
Cc1c(C(=O)N/N=C/c2ccc(O)c(Br)c2)sc(N)c1C#N 31.3%
Nc1ccc2nc(C3CCCCC3)[nH]c2c1 28.4%
COc1cc(/C=N/NC(=S)NC2CC3CCC2C3)ccc1O (configuration not stated) -0.0456%
COc1cc2c(cc1NC(=O)C(Cl)Cl)-c1ccc(NC(=O)C(Cl)Cl)cc1C2 13.1%
CSc1nc(/C=C2\C=Nc3ccccc32)c(O)n1C 7.92%
Cn1c(-c2ccc(Cl)cc2)cnc1NCc1cc2c(cc1[N+](=O)[O-])OCO2 22.1%
C=CCn1c(SCC(=O)c2ccc(O)c(O)c2)nnc1-c1cccc(Cl)c1 29.9%
CN(Cc1ccccc1)Cc1c(O)ccc2ccccc12 23.9%
COc1cc(/C=N/NC(=O)CN(Cc2ccccc2)S(=O)(=O)c2ccc3c(c2)OCCO3)ccc1O -2.68%
COc1cccc(CNc2ccc3[nH]c(=O)[nH]c3c2)c1OCc1ccccc1Cl -0.282%
Cc1ccccc1C(OCC(O)CN1CCN(CCO)CC1)c1ccccc1 (configuration not stated) 29.2%
CCN1CCN(CCOc2ccc(Br)cc2C)CC1 23.2%
COc1cc(/C=N/NC(=O)NC23CC4CC(CC(C4)C2)C3)ccc1O 35.9%
O=c1c2ccccc2sn1-c1ccc(Cl)cc1 75%
CC[n+]1ccc(/C=C/c2ccc(N(C)C)cc2)c2ccccc21 31.5%
COc1cc(/C=N/NC(=O)c2nnn(-c3nonc3N)c2C(C)C)ccc1O 15.1%
CN1CCN(/N=C/c2nc(-c3ccccc3)n3ccccc23)CC1 30.1%
CC(=O)N1CCN(c2ccc(Nc3ncnc4c3oc3ccccc34)cc2)CC1 8.13%
CCOc1cc(/C=N/NC(=O)c2ccccc2-n2cccc2)ccc1O 30.4%
CN(C)c1ccc(N=C/C=C2\N(C)c3ccccc3C2(C)C)cc1 22.7%
COc1cc(/C=N/NC(=O)c2ccc(-n3cccc3)cc2)ccc1O 12.4%
COc1cc(/C=N/NC(=O)C2(O)c3ccccc3-c3ccccc32)ccc1O 25.6%
COc1ccc(Oc2cn[nH]c2-c2ccc(O)cc2O)cc1 17.2%
Cc1cc(-c2ccccc2)nc(N/N=C/c2ccc(N(C)C)cc2)n1 23.8%
COc1cc(-c2nc3ccc(C)cn3c2Nc2ccc3c(c2)OCCO3)ccc1O 21.3%
CCOC(=O)c1cc(NCc2cccs2)ccc1N1CCOCC1 30.4%
O=C(N/N=C/c1ccc(O)cc1)Nc1cccc2nsnc12 33.1%
CC(=O)Nc1ccc(Oc2nc(-c3ccccn3)nc3ccccc23)cc1 26%
CCCS(=O)(=O)N1CCN(CC2CC3C=CC2C3)CC1 (configuration not stated) 10.6%
O=c1c2ccccc2sn1-c1ccc(Cl)cc1Cl 79.5%
O=[N+]([O-])c1cccc(/C=N/n2c(-c3cccnc3)n[nH]c2=S)c1 32.9%
C=CCn1c(N/N=C/c2ccc(O)cc2)nc2ccccc2c1=O 18.4%
COc1cc(CCNC2=CC(=O)c3ncccc3C2=O)ccc1O 23.7%
